# Tests used:
# Experiment in all cases: DAPPL (digital affinity profiling via proximity ligation, sequencing); 10 mM Tris-HCl pH 7.5, 50 mM NaCl, 1 mM DTT, 4% glycerol, room temperature, 30 min; GST-TFs on glutathione beads, 16-mer random dsDNA library, 0.1% formaldehyde crosslink after washing; high values mean tight binding
# FLI1 = target: T1, FLI1 (Homo sapiens, UniProt Q01543 1-452); details: protein: recombinant; tags: N-terminal GST; dsDNA, one strand shown
# T1 sequence: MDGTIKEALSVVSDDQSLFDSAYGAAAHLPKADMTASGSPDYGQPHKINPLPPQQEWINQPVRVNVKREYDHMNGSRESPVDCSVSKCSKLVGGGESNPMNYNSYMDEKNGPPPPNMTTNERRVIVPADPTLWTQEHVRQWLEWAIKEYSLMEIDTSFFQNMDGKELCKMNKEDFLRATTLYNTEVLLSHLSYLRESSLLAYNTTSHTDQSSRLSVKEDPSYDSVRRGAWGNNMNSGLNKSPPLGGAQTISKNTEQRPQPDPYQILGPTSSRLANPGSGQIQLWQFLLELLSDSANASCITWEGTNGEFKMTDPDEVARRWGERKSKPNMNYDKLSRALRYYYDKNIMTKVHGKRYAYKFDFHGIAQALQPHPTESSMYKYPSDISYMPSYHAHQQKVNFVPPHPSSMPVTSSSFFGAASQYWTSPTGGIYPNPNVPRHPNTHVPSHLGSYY
# In short: (§1)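 Pools were built from human transcription factors expressed in yeast as GST fusions, captured on glutathione beads and DNA-barcoded, along with a tag-only sample. Incubation with 200 nmole of a 16-mer random double-stranded DNA library lasted 30 min at room temperature in Tris/NaCl/DTT/glycerol buffer, and was followed by washing, 0.1% formaldehyde crosslinking, proximity ligation, PCR amplification and Illumina NextSeq500 sequencing. Binding signal is the quotient of each hexamer's read frequency for a factor and its frequency for the tag-only sample.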
# ELK1 = target: T2, ELK1 (Homo sapiens, UniProt P19419 1-428); details: protein: recombinant; tags: N-terminal GST; dsDNA, one strand shown
# T2 sequence: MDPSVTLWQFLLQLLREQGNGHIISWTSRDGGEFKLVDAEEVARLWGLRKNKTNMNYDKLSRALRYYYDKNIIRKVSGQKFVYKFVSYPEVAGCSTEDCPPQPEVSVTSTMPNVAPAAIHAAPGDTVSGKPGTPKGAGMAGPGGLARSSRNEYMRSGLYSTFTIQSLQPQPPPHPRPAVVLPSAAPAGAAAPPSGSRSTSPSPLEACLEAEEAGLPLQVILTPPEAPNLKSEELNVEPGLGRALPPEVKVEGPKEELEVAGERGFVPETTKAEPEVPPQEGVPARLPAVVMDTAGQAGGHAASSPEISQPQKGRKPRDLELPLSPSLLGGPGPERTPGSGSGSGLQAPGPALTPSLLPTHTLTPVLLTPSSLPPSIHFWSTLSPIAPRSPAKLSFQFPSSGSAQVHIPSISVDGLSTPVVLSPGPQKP
# In short: as §1
# GABPA = target: T3, GABPA (Homo sapiens, UniProt Q06546 1-454); details: protein: recombinant; tags: N-terminal GST; dsDNA, one strand shown
# T3 sequence: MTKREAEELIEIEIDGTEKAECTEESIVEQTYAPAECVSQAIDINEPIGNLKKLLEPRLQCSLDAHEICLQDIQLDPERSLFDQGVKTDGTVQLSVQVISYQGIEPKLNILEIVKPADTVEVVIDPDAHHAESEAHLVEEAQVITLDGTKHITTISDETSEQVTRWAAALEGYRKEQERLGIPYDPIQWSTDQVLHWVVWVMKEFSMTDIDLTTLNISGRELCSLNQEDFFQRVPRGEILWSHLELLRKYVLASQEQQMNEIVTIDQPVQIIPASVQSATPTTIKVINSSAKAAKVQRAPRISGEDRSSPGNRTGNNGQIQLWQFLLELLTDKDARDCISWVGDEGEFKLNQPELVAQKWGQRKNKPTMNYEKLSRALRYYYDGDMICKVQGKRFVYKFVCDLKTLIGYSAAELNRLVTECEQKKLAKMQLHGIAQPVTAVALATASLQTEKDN
# In short: as §1
# ERG = target: T4, ERG (Homo sapiens, UniProt P11308 1-479); details: protein: recombinant; tags: N-terminal GST; dsDNA, one strand shown
# T4 sequence: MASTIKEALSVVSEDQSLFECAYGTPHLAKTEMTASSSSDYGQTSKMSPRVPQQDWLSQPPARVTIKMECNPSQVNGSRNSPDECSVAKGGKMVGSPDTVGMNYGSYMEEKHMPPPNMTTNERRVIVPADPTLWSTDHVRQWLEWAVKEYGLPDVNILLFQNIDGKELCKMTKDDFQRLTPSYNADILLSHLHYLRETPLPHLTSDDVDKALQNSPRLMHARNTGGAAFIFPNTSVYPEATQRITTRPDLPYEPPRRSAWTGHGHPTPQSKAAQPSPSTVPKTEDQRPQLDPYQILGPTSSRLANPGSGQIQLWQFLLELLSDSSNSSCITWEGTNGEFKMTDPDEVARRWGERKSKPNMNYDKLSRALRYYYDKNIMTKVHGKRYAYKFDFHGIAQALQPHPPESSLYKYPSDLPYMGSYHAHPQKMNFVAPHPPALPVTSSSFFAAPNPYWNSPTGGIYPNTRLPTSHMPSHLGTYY
# In short: as §1
# ELF1 = ELF1 (Homo sapiens, UniProt P32519 1-619); details: protein: recombinant; tags: N-terminal GST; dsDNA, one strand shown
# ELF1, sequence (P32519 whole entry): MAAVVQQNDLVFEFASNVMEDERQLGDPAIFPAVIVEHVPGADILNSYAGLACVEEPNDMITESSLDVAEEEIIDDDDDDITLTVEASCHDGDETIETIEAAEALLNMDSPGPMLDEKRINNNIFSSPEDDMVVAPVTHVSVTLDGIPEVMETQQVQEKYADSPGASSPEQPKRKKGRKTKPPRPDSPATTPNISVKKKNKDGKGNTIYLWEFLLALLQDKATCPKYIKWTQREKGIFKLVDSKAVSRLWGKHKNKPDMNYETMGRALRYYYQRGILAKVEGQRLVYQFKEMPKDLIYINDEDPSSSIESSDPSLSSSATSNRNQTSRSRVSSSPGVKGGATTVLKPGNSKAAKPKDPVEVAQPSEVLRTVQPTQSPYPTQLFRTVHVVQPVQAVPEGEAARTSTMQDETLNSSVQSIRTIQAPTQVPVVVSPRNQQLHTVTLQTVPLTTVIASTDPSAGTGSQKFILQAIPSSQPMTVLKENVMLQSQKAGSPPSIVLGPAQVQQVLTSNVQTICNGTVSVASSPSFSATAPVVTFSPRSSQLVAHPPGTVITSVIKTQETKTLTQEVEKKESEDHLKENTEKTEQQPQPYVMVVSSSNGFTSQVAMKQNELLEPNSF
# In short: as §1
# EHF = target: T5, EHF (Homo sapiens, UniProt Q9NZC4 1-300); details: protein: recombinant; tags: N-terminal GST; dsDNA, one strand shown
# T5 sequence: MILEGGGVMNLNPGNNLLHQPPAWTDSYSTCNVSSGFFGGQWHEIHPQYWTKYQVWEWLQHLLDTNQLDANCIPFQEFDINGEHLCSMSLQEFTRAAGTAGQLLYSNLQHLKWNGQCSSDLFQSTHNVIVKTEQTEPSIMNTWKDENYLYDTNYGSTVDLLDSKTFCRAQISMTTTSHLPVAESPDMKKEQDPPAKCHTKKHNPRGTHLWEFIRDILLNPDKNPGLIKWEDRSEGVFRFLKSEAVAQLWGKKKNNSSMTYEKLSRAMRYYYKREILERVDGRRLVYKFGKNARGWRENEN
# In short: as §1
# SPI1 = SPI1 (Homo sapiens, UniProt P17947 1-270); details: protein: recombinant; tags: N-terminal GST; dsDNA, one strand shown
# In short: as §1
# SPIB = SPIB (Homo sapiens, UniProt Q01892 1-262); details: protein: recombinant; tags: N-terminal GST; dsDNA, one strand shown
# SPIB, sequence (Q01892 whole entry): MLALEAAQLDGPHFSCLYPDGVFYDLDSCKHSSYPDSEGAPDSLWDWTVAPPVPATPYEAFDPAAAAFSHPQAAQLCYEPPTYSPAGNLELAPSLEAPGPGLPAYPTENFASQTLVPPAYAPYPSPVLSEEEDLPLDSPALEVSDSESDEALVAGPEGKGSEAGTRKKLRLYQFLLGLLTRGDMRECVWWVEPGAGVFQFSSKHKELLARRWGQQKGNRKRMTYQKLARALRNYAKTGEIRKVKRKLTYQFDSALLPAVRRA
# In short: as §1
# ELK3 = target: T6, ELK3 (Homo sapiens, UniProt P41970 1-407); details: protein: recombinant; tags: N-terminal GST; dsDNA, one strand shown
# T6 sequence: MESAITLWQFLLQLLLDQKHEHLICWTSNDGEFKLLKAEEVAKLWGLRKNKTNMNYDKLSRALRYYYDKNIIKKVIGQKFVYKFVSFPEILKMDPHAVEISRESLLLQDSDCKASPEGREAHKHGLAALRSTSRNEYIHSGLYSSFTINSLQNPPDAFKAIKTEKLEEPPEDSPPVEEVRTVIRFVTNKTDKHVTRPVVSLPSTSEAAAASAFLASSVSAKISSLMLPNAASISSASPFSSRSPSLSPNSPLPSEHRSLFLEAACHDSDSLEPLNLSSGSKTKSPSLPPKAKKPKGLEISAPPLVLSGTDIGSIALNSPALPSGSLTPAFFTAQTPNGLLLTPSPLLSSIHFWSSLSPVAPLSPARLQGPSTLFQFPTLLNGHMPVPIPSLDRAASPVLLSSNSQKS
# In short: as §1
# FEV = target: T7, FEV (Homo sapiens, UniProt Q99581 1-238); details: protein: recombinant; tags: N-terminal GST; dsDNA, one strand shown
# T7 sequence: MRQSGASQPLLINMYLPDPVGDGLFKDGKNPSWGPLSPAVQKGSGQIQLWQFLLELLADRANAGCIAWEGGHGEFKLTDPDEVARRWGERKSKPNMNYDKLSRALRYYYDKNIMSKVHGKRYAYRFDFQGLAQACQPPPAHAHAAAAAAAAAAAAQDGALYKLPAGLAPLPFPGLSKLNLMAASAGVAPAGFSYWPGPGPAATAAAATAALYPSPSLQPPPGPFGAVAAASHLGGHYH
# In short: as §1
# ETV5 = ETV5 (Homo sapiens, UniProt P41161 1-510); details: protein: recombinant; tags: N-terminal GST; dsDNA, one strand shown
# ETV5, sequence (P41161 whole entry): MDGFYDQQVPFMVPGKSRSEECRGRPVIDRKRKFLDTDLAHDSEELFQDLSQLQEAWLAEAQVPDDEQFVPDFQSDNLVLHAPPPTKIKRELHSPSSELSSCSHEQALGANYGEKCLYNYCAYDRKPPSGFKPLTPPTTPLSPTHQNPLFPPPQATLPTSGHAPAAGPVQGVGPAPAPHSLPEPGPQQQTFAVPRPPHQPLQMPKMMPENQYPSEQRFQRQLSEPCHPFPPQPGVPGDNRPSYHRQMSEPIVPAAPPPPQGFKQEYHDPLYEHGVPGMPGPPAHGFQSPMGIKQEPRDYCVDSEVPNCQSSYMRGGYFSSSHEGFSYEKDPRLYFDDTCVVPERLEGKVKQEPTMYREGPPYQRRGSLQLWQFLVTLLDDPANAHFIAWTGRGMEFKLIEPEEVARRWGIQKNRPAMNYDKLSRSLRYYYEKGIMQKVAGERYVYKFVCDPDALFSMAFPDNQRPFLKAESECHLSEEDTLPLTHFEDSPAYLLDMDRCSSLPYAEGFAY
# In short: as §1
# HSF1 = HSF1 (Homo sapiens, UniProt Q00613 1-529); details: protein: recombinant; tags: N-terminal GST; chain copies: 3; dsDNA, one strand shown
# HSF1, sequence (Q00613 whole entry): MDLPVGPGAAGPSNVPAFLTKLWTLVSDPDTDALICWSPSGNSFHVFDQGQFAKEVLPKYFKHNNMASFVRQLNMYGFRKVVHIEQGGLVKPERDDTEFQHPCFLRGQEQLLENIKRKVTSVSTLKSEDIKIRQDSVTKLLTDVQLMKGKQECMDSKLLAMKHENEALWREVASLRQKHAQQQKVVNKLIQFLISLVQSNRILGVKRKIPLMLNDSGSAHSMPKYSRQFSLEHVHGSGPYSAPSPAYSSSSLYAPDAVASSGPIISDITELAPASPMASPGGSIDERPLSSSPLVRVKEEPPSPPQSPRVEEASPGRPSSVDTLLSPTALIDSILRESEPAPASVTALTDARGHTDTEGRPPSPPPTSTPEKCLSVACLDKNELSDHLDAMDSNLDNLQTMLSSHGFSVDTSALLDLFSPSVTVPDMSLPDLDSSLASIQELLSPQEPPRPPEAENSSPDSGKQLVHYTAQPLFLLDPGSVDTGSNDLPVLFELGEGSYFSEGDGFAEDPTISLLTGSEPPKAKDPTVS
# In short: as §1
# SPIC = target: T8, SPIC (Homo sapiens, UniProt Q8N5J4 1-248); details: protein: recombinant; tags: N-terminal GST; dsDNA, one strand shown
# T8 sequence: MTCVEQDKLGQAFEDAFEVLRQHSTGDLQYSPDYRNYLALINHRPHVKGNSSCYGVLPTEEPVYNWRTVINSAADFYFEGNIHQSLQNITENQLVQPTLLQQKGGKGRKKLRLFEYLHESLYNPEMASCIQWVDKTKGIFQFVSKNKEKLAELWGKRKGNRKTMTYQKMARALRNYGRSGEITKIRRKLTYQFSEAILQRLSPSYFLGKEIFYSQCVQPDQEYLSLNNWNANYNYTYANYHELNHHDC
# In short: as §1
# ELF4 = ELF4 (Homo sapiens, UniProt Q99607 1-663); details: protein: recombinant; tags: N-terminal GST; dsDNA, one strand shown
# ELF4, sequence (Q99607 whole entry): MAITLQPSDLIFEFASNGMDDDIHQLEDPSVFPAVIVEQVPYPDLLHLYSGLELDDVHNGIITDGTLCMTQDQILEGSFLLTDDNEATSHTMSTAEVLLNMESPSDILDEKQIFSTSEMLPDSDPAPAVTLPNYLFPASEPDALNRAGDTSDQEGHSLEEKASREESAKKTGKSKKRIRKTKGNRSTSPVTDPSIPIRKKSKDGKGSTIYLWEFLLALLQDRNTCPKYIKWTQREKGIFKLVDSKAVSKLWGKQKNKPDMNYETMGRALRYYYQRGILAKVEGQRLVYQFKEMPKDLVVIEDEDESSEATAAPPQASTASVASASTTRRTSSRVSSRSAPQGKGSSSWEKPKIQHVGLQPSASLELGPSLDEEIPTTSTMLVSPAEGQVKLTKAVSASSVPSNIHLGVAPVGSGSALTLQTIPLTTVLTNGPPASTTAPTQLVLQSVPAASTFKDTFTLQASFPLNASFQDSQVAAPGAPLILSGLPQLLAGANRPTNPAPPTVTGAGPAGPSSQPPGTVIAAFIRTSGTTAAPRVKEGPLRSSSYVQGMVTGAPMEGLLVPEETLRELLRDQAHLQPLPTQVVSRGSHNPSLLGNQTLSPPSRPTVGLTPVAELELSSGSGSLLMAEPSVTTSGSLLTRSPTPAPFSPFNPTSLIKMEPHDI
# In short: as §1
# ELK4 = target: T9, ELK4 (Homo sapiens, UniProt P28324-2 1-405); details: protein: recombinant; tags: N-terminal GST; dsDNA, one strand shown
# T9 sequence: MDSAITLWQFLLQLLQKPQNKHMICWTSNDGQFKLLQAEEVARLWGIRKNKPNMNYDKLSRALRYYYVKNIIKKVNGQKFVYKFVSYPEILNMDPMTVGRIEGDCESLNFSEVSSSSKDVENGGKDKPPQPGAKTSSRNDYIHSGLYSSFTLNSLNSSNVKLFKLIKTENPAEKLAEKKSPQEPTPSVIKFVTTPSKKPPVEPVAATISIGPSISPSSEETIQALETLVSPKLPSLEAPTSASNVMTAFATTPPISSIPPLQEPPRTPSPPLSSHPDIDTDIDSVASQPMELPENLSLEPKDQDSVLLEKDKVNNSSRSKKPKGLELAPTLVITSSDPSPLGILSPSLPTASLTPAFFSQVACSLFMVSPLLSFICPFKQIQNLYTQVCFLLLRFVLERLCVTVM
# In short: as §1
# ETV2 = target: T10, ETV2 (Homo sapiens, UniProt O00321 1-342); details: protein: recombinant; tags: N-terminal GST; dsDNA, one strand shown
# T10 sequence: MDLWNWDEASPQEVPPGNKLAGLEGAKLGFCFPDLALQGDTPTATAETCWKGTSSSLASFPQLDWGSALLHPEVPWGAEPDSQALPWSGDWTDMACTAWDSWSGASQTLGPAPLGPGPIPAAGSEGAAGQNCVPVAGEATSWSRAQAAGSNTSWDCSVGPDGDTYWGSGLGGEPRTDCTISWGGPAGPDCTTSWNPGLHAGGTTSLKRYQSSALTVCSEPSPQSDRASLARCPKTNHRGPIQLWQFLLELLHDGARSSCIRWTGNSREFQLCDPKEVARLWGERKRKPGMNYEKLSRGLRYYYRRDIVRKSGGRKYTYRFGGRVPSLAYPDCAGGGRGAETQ
# In short: as §1
# ELF3 = target: T11, ELF3 (Homo sapiens, UniProt P78545 1-371); details: protein: recombinant; tags: N-terminal GST; dsDNA, one strand shown
# T11 sequence: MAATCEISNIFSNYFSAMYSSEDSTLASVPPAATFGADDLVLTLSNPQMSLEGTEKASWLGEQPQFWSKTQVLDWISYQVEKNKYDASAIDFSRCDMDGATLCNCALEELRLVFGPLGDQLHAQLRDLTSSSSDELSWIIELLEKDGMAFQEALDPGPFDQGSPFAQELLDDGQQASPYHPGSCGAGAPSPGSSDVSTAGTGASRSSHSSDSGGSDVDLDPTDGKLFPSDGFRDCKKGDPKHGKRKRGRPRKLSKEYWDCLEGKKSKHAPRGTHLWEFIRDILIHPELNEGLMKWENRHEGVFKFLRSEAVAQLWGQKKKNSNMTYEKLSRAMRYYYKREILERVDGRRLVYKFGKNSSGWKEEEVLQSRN
# In short: as §1
# CRX = CRX (Homo sapiens, UniProt O43186 1-299); details: protein: recombinant; tags: N-terminal GST; dsDNA, one strand shown
# CRX, sequence (O43186 whole entry): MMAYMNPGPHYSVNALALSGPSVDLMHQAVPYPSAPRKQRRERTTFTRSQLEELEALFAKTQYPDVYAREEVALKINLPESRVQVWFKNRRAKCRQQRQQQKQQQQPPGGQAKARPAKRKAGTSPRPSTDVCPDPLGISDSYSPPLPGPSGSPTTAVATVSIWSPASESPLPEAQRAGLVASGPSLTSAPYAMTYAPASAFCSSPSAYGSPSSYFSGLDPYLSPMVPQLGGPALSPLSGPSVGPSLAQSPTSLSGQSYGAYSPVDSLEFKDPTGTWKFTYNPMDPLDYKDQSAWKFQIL
# In short: as §1
# ETV1 = ETV1 (Homo sapiens, UniProt P50549 1-477); details: protein: recombinant; tags: N-terminal GST; dsDNA, one strand shown
# ETV1, sequence (P50549 whole entry): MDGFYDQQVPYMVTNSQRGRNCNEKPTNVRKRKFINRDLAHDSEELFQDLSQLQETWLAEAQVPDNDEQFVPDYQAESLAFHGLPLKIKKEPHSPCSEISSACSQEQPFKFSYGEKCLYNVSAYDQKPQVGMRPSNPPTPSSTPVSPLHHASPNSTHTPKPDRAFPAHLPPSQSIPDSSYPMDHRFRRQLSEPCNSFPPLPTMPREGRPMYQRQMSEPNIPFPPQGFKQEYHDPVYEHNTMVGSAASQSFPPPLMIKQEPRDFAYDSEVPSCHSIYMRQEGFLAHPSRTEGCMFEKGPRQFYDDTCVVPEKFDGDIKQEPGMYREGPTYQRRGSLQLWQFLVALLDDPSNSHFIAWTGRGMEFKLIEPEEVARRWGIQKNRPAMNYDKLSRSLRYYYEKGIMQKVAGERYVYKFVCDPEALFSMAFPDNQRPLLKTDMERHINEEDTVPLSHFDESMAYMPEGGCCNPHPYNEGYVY
# In short: as §1
sequence,measurement,setting,value
TCCCGC,binding signal,FLI1,"1.48 fold enrichment (6-mer frequency, TF over GST control)"
same,binding signal,ELK1,"1.53 fold enrichment (6-mer frequency, TF over GST control)"
same,binding signal,GABPA,"1.4 fold enrichment (6-mer frequency, TF over GST control)"
same,binding signal,ERG,"1.42 fold enrichment (6-mer frequency, TF over GST control)"
same,binding signal,ELF1,"1.47 fold enrichment (6-mer frequency, TF over GST control)"
same,binding signal,EHF,"1.52 fold enrichment (6-mer frequency, TF over GST control)"
same,binding signal,SPI1,"1.37 fold enrichment (6-mer frequency, TF over GST control)"
same,binding signal,SPIB,"1.48 fold enrichment (6-mer frequency, TF over GST control)"
same,binding signal,ELK3,"1.46 fold enrichment (6-mer frequency, TF over GST control)"
same,binding signal,FEV,"1.46 fold enrichment (6-mer frequency, TF over GST control)"
same,binding signal,ETV5,"1.41 fold enrichment (6-mer frequency, TF over GST control)"
same,binding signal,HSF1,"1.57 fold enrichment (6-mer frequency, TF over GST control)"
same,binding signal,SPIC,"1.46 fold enrichment (6-mer frequency, TF over GST control)"
same,binding signal,ELF4,"1.55 fold enrichment (6-mer frequency, TF over GST control)"
same,binding signal,ELK4,"1.26 fold enrichment (6-mer frequency, TF over GST control)"
same,binding signal,ETV2,"1.31 fold enrichment (6-mer frequency, TF over GST control)"
same,binding signal,ELF3,"1.36 fold enrichment (6-mer frequency, TF over GST control)"
same,binding signal,CRX,"1.42 fold enrichment (6-mer frequency, TF over GST control)"
same,binding signal,ETV1,"1.5 fold enrichment (6-mer frequency, TF over GST control)"

# From article PMC7862700, “An all-to-all approach to the identification of sequence-specific readers for epigenetic DNA modifications on cytosine”
